Counter-ions that a name gives are not always drawn. ± gives the standard deviation of the averaged measurements.
What follows are compounds tested on E. coli TESEC Mtb Alr (assay: growth (OD600 after 10 h); higher = more growth (less inhibition)). Details: arabinose 100000 nM; compound 0.1 mM; raw OD600 reference: median of DMSO wells 0.201, cell-free background 0.041.
Procedure: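 TESEC Mtb Alr E. coli, or the Alr+ wild-type control, in 384-well plates with Prestwick library compounds at 0.1 mM and 1% DMSO, across arabinose induction levels of 1E3 to 1E7 nM. Growth is read as OD600 after 10 h at 37 °C in triplicate biological replicates.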

| Structure (SMILES) | growth |
| --- | --- |
| N=c1nc(N2CCCCC2)cc(N)n1O [Minoxidil] | 0.225 ± 0.0082 |
| CC(=O)NC[C@H]1CN(c2ccc(N3CCOCC3)c(F)c2)C(=O)O1 [Linezolid] | 0.0473 ± 0.0018 |
| CC(O)(P(=O)(O)O)P(=O)(O)O [Etidronic acid, disodium salt] | 0.20943 ± 0.00012 |
| COc1ccc2cc([C@@H](C)C(=O)O)ccc2c1 [(R) -Naproxen sodium salt] | 0.198 ± 0.0079 |
| NC1CCN(c2nc3c(cc2F)c(=O)c(C(=O)O)cn3-c2ccc(F)cc2F)C1 (stereo not given) [Tosufloxacin hydrochloride] | 0.0552 ± 0.0018 |
| O=C(NCCNCC(O)COc1ccc(O)cc1)N1CCOCC1 (stereo not given) [Xamoterol hemifumarate] | 0.195 ± 0.022 |
| Cc1cc2cc3c(C)cc(=O)oc3c(C)c2o1 [Trioxsalen] | 0.192 ± 0.0079 |
| CCCCC(=O)O[C@H]1CC[C@H]2[C@@H]3CCc4cc(O)ccc4[C@H]3CC[C@]12C [Estradiol Valerate] | 0.215 ± 0.016 |
| CCCc1ncc(C[n+]2ccccc2C)c(N)n1 [Amprolium hydrochloride] | 0.207 ± 0.027 |
| COC1=C(OC)C(=O)C(CCCCCCCCCCO)=C(C)C1=O [Idebenone] | 0.0466 ± 0.0041 |
| CC(N/C(=N\C#N)Nc1ccncc1)C(C)(C)C (stereo not given) [Pinacidil] | 0.219 ± 0.0078 |
| C[C@H]1C[C@H]2[C@@H]3CCC4=CC(=O)C=C[C@]4(C)[C@@]3(F)[C@@H](O)C[C@]2(C)[C@@]1(O)C(=O)CO [Betamethasone] | 0.154 ± 0.0079 |
| Fc1ccc(C(c2ccc(F)cc2)N2CCN(C/C=C/c3ccccc3)CC2)cc1 [Flunarizine dihydrochloride] | 0.116 ± 0.012 |
| CCC(NC(C)C)C(O)c1ccc(O)c(O)c1 (stereo not given) [Isoetharine mesylate salt] | 0.188 ± 0.018 |
| C[C@H]1O[C@@H](O[C@H]2[C@@H](O)C[C@H](O[C@H]3[C@@H](O)C[C@H](O[C@H]4CC[C@@]5(C)[C@H](CC[C@@H]6[C@@H]5C[C@@H](O)[C@]5(C)[C@@H](C7=CC(=O)OC7)CC[C@]65O)C4)O[C@@H]3C)O[C@@H]2C)C[C@H](O)[C@@H]1O [Digoxin] | 0.2 ± 0.0092 |
| CC(C)(O/N=C(\C(=O)N[C@@H]1C(=O)N2C(C(=O)[O-])=C(C[n+]3ccccc3)CS[C@H]12)c1csc(N)n1)C(=O)O [Ceftazidime pentahydrate] | 0.0423 ± 0.0036 |
| Cc1cccc(C)c1NC(=O)C(C)N (stereo not given) [Tocainide hydrochloride] | 0.187 ± 0.014 |
| CCCCNc1cc(C(=O)O)cc(S(N)(=O)=O)c1Oc1ccccc1 [Bumetanide] | 0.167 ± 0.018 |
| CCCSc1ccc2[nH]c(NC(=O)OC)nc2c1 [Albendazole] | 0.211 ± 0.031 |
| O=c1[nH]cc(F)c(=O)[nH]1 [5-fluorouracil] | 0.0825 ± 0.0014 |

| Structure (SMILES) | growth |
| --- | --- |
| CCN(CC)CCOC(=O)C(c1ccccc1)c1ccccc1 [Adiphenine hydrochloride] | 0.168 ± 0.0062 |
| CCCCc1cc2ccccc2c(OCCN(C)C)n1 [Dimethisoquin hydrochloride] | 0.199 ± 0.0029 |
| Nc1ccc(S(=O)(=O)Nc2nccs2)cc1 [Sulfathiazole] | 0.202 ± 0.029 |
| Nc1c2c(nc3ccccc13)CCCC2 [Tacrine hydrochloride] | 0.214 ± 0.042 |
| O=C(O)c1cc(/N=N/c2ccc(S(=O)(=O)Nc3ccccn3)cc2)ccc1O [Sulfasalazine] | 0.193 ± 0.018 |
| Oc1c(Cl)cc(Cl)c(Cl)c1Cc1c(O)c(Cl)cc(Cl)c1Cl [Hexachlorophene] | 0.04433 ± 0.00015 |
| CC(C)(C)NC(=O)[C@@H]1C[C@@H]2CCCC[C@@H]2CN1C[C@@H](O)[C@H](Cc1ccccc1)NC(=O)[C@H](CC(N)=O)NC(=O)c1ccc2ccccc2n1 [Saquinavir mesylate] | 0.0468 ± 0.0011 |
| CN1CCN(C2=Nc3cc(Cl)ccc3Nc3ccccc32)CC1 [Clozapine] | 0.178 ± 0.011 |
| COc1ccc(C2CNC(=O)C2)cc1OC1CCCC1 (stereo not given) [Rolipram] | 0.177 ± 0.0086 |
| C[C@H](Cc1cc2c(c(C(N)=O)c1)N(CCCO)CC2)NCCOc1ccccc1OCC(F)(F)F [Silodosin] | 0.171 ± 0.019 |
| COCCCOc1ccnc(C[S+]([O-])c2nc3ccccc3[nH]2)c1C (stereo not given) [Rabeprazole Sodium salt] | 0.135 ± 0.0037 |
| O=C(O)c1cccnc1Nc1cccc(C(F)(F)F)c1 [Niflumic acid] | 0.145 ± 0.002 |
| C[C@]12CC[C@@H]3c4ccc(O)cc4C[C@@H](CCCCCCCCC[S+]([O-])CCCC(F)(F)C(F)(F)F)[C@H]3[C@@H]1CC[C@@H]2O (stereo not given in full) [Fulvestrant] | 0.195 ± 0.017 |
| CC(C)(C)NCC(O)COc1cccc2c1CC(O)C(O)C2 (stereo not given) [Nadolol] | 0.192 ± 0.025 |
| CCc1cccc(CC)c1NC(=O)CN(CC(=O)O)CC(=O)O [Etifenin] | 0.231 ± 0.012 |
| CCC(=O)[C@@]1(C)[C@H](C)C[C@H]2[C@@H]3CCC4=CC(=O)C=C[C@]4(C)[C@H]3[C@@H](O)C[C@@]21C [Rimexolone] | 0.139 ± 0.005 |
| Cc1cn([C@H]2C[C@H](N=[N+]=[N-])[C@@H](CO)O2)c(=O)[nH]c1=O [Zidovudine, AZT] | 0.0839 ± 0.0005 |
| O=C(CCCCCCC(=O)Nc1ccccc1)NO [Vorinostat] | 0.164 ± 0.012 |
| CN/C(=N\CCSCc1nc[nH]c1C)NC#N [Cimetidine] | 0.216 ± 0.028 |
| O=C(N[C@H](CO)[C@H](O)c1ccc([N+](=O)[O-])cc1)C(Cl)Cl [Chloramphenicol] | 0.0408 ± 0.00053 |

Reference: the supplement of paper PMC9262897, “Low-cost anti-mycobacterial drug discovery using engineered E. coli” (Nature Communications, 2022)
